Only some compounds are listed: those with a hit (about 22% of all), similar ones and a draw of the others.
Pf growth 96h: inhibits malaria parasite growth, 96 h | P. falciparum luciferase reporter growth, 96 h | Potency, µM (doses to about 28.7 µM), for inactives: top-dose activity change, negative = inhibition, most hits filed as inhibitors | 320,000 compounds, 6.9% hits; note: potency is the fitted concentration of half-maximal effect; % is set by controls: 0 for no effect and ±100 for the full control effect
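Readout is luminescence from an integrated firefly luciferase in P. falciparum. Red cells, 2% hematocrit and 0.05% parasitemia final, were cultured with compound through two parasite generations (96 hours) at 37 C, 5% CO2.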
Pf growth 48h: inhibits P. falciparum growth in the first generation, 48 h; P. falciparum luciferase growth in erythrocytes, 48 h; Potency, µM (highest dose often 28.7 µM), for the others: top-dose activity change, negative = inhibition, hits mostly inhibitors; 310,000 compounds, 5.9% hits; note: potency is the fitted concentration of half-maximal effect; % is set by controls: 0 for no effect and ±100 for the full control effect
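Cell-based growth assay: transgenic P. falciparum expressing firefly luciferase, cultured in red cells within RPMI 1640 containing 0.5% w/v Albumax, 24 mM bicarbonate and gentamycin. A drop in luciferase activity indicates inhibition.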
Shiga inhibitor: inhibitors of Shiga toxin in Vero cells; Vero cells, Shiga toxin protein synthesis inhibition reporter; inhibition, % at 38.7 µM; 290,000 compounds, 9.2% hits; in the data active = inhibition mostly above about 28%, no sharp cut-off; inactive = mostly below about 43%; note: 0% is about no effect
Cycloheximide cs: affects cycloheximide protein synthesis inhibition readout, counter-screen; max response, %; cell reporter, cycloheximide protein synthesis inhibition counterscreen; AID 2314; 300,000 compounds, 12% hits; in the data active = max response mostly above about 13%, no sharp cut-off; inactive = mostly below about 14%; note: read at 38.3 µM for the half of the compounds with a filed dose; 0% is about no effect
LmPK inhibitor: LmPK (Leishmania mexicana) enzyme inhibition; purified LmPK, Kinase-Glo ATP luminescence, 1 h; Potency, µM (doses to about 57.5 µM), for inactives: at the highest dose activity change, negative = inhibition, most hits filed as inhibitors; 290,000 compounds, 0.37% hits; AID 1721; note: potency is the fitted concentration of half-maximal effect; % is set by controls: 0 for no effect and ±100 for the full control effect
Target sequence (Q27686 whole entry, looked up): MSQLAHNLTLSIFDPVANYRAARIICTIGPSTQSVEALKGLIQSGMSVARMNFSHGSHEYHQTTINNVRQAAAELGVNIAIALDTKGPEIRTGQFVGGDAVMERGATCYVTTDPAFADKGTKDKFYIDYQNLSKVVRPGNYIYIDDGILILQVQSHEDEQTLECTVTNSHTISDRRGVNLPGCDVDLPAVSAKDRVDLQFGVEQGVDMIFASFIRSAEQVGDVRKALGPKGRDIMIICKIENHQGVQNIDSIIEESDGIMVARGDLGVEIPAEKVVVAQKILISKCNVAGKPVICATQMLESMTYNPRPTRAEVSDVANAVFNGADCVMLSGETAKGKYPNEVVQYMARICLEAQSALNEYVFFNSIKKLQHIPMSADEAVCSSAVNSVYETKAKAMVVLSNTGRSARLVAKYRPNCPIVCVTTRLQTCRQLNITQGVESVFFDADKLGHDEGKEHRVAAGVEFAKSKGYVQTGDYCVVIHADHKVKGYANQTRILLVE
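Purified LmPK (0.1 nM) with 0.5 mM PEP and 0.1 mM ADP in imidazole buffer pH 7.2 with MgCl2/KCl, 1 h at room temperature. ATP formed was read by luciferase luminescence and normalized to no-enzyme and uninhibited controls.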
Active calls of the source: *; i = inactive; ? = inconclusive; / = no result shown; + = active, no number; ! = a repeat was not active; [ ] = remark or other dose. Unless noted, calls come from the whole dose curve; as a rule, active = well fitted inhibition curve with a large enough effect; inconclusive = small, poorly fitted or top-dose-only effect, or another doubt; inactive = no such curve, though single readings can be large or run the other way.

SMILES	Pf growth 96h	Pf growth 48h	Shiga inhibitor	Cycloheximide cs	LmPK inhibitor
COc1ccc(CCC(=O)OCC(=O)Nc2c(C)n(C)n(-c3ccccc3)c2=O)cc1	11%	-3%	/	/	/
CCC(NC(=O)c1ccccc1NC(=O)c1ccco1)C(=O)NC1CCCCC1 (centres undefined)	?	?	-17	22*	6%
O=[N+]([O-])c1ccc(Sc2ncc3ccccn23)nc1	9.3µM*	?	17	-3	6%
COC(=O)C1=C(C)NC(C)=C(C(=O)OC)C1C(=O)OCC(=O)N1CCCCC1C (centres undefined)	?	-9%	/	/	/
Cc1ccc(-n2c(C)cc(C(=O)OCC(=O)N(C)C3CCS(=O)(=O)C3)c2C)cc1 (centres undefined)	42%	1.7µM*	17	10	-3%
COc1cccc(/C=C/C(=O)Oc2ccc(C(=O)c3ccc(F)cc3)cc2)c1	4%	12%	-9	-7	1%
O=C(CC(=O)NCc1ccc(Cl)cc1)NCc1ccc(Cl)cc1	15%	8%	-6	-1	2%
COc1cccc(Cn2ncc3c4sc(Br)cc4n(C)c3c2=O)c1	14%	?	/	/	/
COc1ccc(/C=C2\SC(=S)N(CCC(=O)N3CCCCC3)C2=O)cc1	40%	11%	-4	-3	-6%
CC1CN(C(NC(=O)c2ccccc2)C(Cl)(Cl)Cl)CC(C)O1 (centres undefined)	-25%	11%	9	-4	0%
O=C(O)c1cccc(S(=O)(=O)N2CCN(C(c3ccccc3)c3ccccc3)CC2)c1	13µM*	10µM*	-2	6	1%
Cc1cc(C)c(NS(=O)(=O)c2ccc(NC(=O)CCC(=O)O)cc2)c(C)c1	?	4%	12	-3	9%
CC[N+](C)(CC)CCOC(=O)C(O)(c1ccccc1)C1CCCCC1 (centres undefined)	13µM*!	12µM*!	-10	-2	3%
C=CCOc1ccccc1CNCCNC(=O)c1nonc1N	13%	13%	17	13	0%
O=C(Cn1ccc(C(F)(F)F)n1)N/N=C/c1ccc2c(c1)OCO2	19%	32%	122*	37*	-6%
CN(C)C(=O)COc1ccc2cc(-c3ccccc3)c(=O)oc2c1	7%[5.75 µM]	116%	54*	25*	-4%
COCCN(C(=O)COC(=O)c1ccc(Cl)s1)c1c(N)n(Cc2ccccc2)c(=O)[nH]c1=O	41%	0%	/	/	/
CCN1C(=NCc2cc(OC)c(OC)c(OC)c2)N[C@@H](c2cccc(F)c2)C(C(=O)OC)=C1C	10µM*	5.2µM*	10	-2	-7%
CCOC(=O)c1oc2ccccc2c1CN1CCCCC1	?	23%	17	7	0%
CC1=Nc2ccccc2N=C(N)C1c1ccccc1 (centres undefined)	12%	62%	67*	40*	-3%
C=CCn1c(=O)c(C(=O)Nc2ccccc2O)c(O)c2ccccc21	/	7%	17	8	4%
CSCc1ccc(C(=O)NCC(c2cccs2)N2CCOCC2)cc1 (centres undefined)	-17%	?	/	/	/
Oc1ccccc1C=NCC(O)c1ccccc1 (centres undefined)	2%	-7%	27	1	-13%
N#Cc1ccc(Sc2ccccn2)c([N+](=O)[O-])c1	20%	-8%	2	0	-15%
CCS(=O)(=O)N1Cc2ccccc2CC1C(=O)Nc1nc(C)cs1 (centres undefined)	306%	i	85*	43*	3%
SMILES	Pf growth 96h	Pf growth 48h	Shiga inhibitor	Cycloheximide cs	LmPK inhibitor
O=C(Nc1ccccc1)c1cccc(N2CCCC2=O)c1	?	183%	40*	34*	-8%
C#CCOCCOCCOCCNc1nc(N2CCOCC2)nc(N2CCN(C(=O)[C@H](CCCCN)n3cc([C@@H](N)C(C)CC)nn3)CC2)n1 (some centres undefined)	34%	18%	-4	-1	-1%
CC(=O)O[C@H]1[C@H](C)OC=C[C@@H]1OC(C)=O	-23%	10%	-14	-1	-6%
Cc1sc2ncnc(SCC(=O)NNC(=O)COc3cccc4ccccc34)c2c1C	?	4%	25	-2	-2%
O=C(Nc1ccccc1C(=O)NC1CC1)c1ccc([N+](=O)[O-])o1	10µM*	?	/	/	/
CCCCCCCSc1cc(OC)c(CCN(C)C)cc1OC	4.7µM*	?	-18	-9	3%
CC[n+]1ccc2cc(OC)c(OC)cc2c1Cc1ccc(OC)c(OC)c1	?	1.2µM*	20	-2	23%
CC1(C2CC2)NC(=O)N(CC(=O)Nc2ccc(Cl)c([N+](=O)[O-])c2)C1=O (centres undefined)	-32%	-1%	/	/	/
Cc1nc(NC(=O)COC(=O)c2cccs2)c(Cl)cc1Cl	53%	-10%	/	/	/
CCCOc1ccc2cc(-c3ccccn3)c(=O)oc2c1	-34%	-53%	-11	39*	10µM*
COc1ccc(/C(N)=N/OC(=O)C2CCCCC2)cc1	200%	186%	136*	43*	-4%
CCOc1ccc(N=c2scc(-c3ccc(OC)cc3)n2CCO)cc1	?	?	54	16*	1%
O=C(CC(c1ccccc1)c1ccccc1)Nc1ccc(C(=O)O)cc1	-16%	0%	15	1	5%
Fc1ccc(-c2cn3ccccc3n2)cc1	-8%	173%	77	34*	-23%
Cc1cccc(NS(=O)(=O)c2ccc(C(=O)N3CCCCCC3)cc2)c1C	-19%	?	/	/	/
O=C(O)c1cccc(S(=O)(=O)N(Cc2ccccc2)c2ccc(Cl)cc2)c1	7%	6%	-2	-5	7%
Cc1cc(NC(=O)/C=C/C(=O)N(CC(=O)NC2CCCC2)c2cccc3ccccc23)no1	1%	10µM*	0	-6	4%
COc1cc(Br)cc2cc(C(=O)NCC3CCCO3)c(=O)oc12 (centres undefined)	47%	20%	-3	-2	-2%
CCOC(=O)c1cc2c(n(-c3ccccc3)c1=O)CC(C)(C)CC2=O	/	-15%	-12	-7	1%
Clc1cccc2sc(N3CCCC3)nc12	-11%	46%	+	20*	-6%
COc1cc(C(=O)N/N=C/c2ccc(OC(=O)c3ccccc3Cl)cc2)ccc1O	-14%	24%	22	26*	-1%
O=C(Nc1cccc(Cn2cccn2)c1)c1cc2c(s1)CCCC2	/	110%	143*	77*	-15%
COC(=O)C(Cc1c[nH]c2ccccc12)NC(C)=O (centres undefined)	4.1µM*	-6%	-1	-5	-2%
O=C(Cc1ccc(S(=O)(=O)N2CCOCC2)s1)NCCOc1ccccc1	-8%	1%	/	/	/
CSCCC(N=C1NS(=O)(=O)c2ccccc21)C(=O)NCCc1ccccc1 (centres undefined)	-16%	0%	-10	-4	-3%
O=C1c2ccccc2C(=O)N1Cc1nc2ccccc2c(=O)n1-c1ccc(Br)cn1	7.4µM*	29%	1	-4	1%
Cc1ccc(N2C(=O)C3C(C2=O)N2C(c4cccs4)C4C(=O)N(c5ccc(C)cc5)C(=O)C4N2C3c2cccs2)cc1 (centres undefined)	1.9µM*	?	-2	-3	0%
CCCc1ccc(-c2ccc(F)c(N)c2)nc1	384%	-67%	-1	-3	16µM*
